# Experimental data as given in PubChem BioAssay (NCATS).
# Results filed as inconclusive are left out. Values without a mark were called inactive. Calls come from the whole dose curve.
# Assay: Cell Viability - MRC5 (AID 434);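 note: potency reflects cytotoxicity seen as loss of intracellular ATP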
# Settings: MRC5 lung fibroblast viability, qHTS
# In short: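 MRC5 normal human lung fibroblasts, 1500 cells/well, exposed to compound for 40 hr at 37 C. Cellular ATP was read by CellTiter-Glo luminescence; data normalized to DMSO and 100 uM tamoxifen, with AC50 from Hill fits.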
# Potency is the fitted concentration of half-maximal effect.
row,SMILES,Potency [µM]
1,CC(=O)Nc1ccccc1,> 92
2,CC(=O)Nc1cccc(O)c1,> 92
3,CCN(CC)C(=O)c1cccc(C)c1,> 92
4,O=C1C(c2[nH]c3ccccc3c2O)=Nc2ccccc21,> 92
5,Cc1c(N(C)C)c(=O)n(-c2ccccc2)n1C,> 92
6,CC(=O)OCC(COC(C)=O)OC(C)=O,> 92
7,COc1ccc(O)cc1,> 92
8,CCCCCCCC(=O)OCC(COC(=O)CCCCCCC)OC(=O)CCCCCCC,> 92
9,C=CCNC(N)=S,> 92
10,CC1CC(OC(=O)c2ccccc2O)CC(C)(C)C1 (stereo not drawn),> 92
11,FC(F)(F)C(Cl)Br (stereo not drawn),> 92
12,CCCCCC(N)=O,> 92
13,O=C(c1ccccc1)C(O)c1ccccc1 (stereo not drawn),> 92
14,Cc1cc(=O)[nH]c(=S)[nH]1,> 92
15,CCCC(O)C(CC)CO (stereo not drawn),> 92
16,CC(=O)Nc1ccc(C(=O)O)cc1,> 92
17,O=C(O)CCCCC1CCSS1 (stereo not drawn),> 92
18,O=C1c2cccc(O)c2C(=O)c2c(O)cccc21,> 92
